# Source: the supplement of paper PMC6555819
# Tested on: VDR:RXRa (NR concentration 270 nM, RXRa partner concentration 90 nM)
# Assay: PBM binding z-score (relative to random genomic background probes); higher = stronger binding; sequences stand for … in GC…GCGATTGACAGCGTAGAATGAAGG
# Experimental: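 Protein-binding microarray (Agilent 4x180K custom design, double-stranded 60-nt probes: 5' GC cap, 34-nt variable region, 24-nt constant primer region; full probe sequence given). Purified or IVT nuclear receptor:RXRα heterodimers (3:1 NR:RXRα, mostly 270:90 nM) or homodimers were incubated for 1 h in PBS with 2% milk and no ligand, then detected with Alexa488 antibodies. Fluorescence from o1-orientation probes (~5 replicates averaged) was converted to z-scores against 500 random hg19 background probes. Variable regions are seed direct-repeat (DR0–DR5) sites, all their single-nucleotide variants and half-site ablations.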
row,Sequence,PBM binding z-score
1,ATAGAAAGGTCGTGAGGTGAGTATACAGAAAGGC,3.63
2,AGAATGAGGTTATTAAGATAAGGGAATTGCGGTC,1.3
3,AGTATGAGGTTATTAAGATCAGGGAATTGCGGTC,2.58
4,CCGACTGGGGCAAGGTTCCCATAACGCACAGCCA,-0.47
5,CAAACTAGGTCACCGGTAGGTCAAAGTCCGCATG,4.75
6,AATACAGGGTCACTAGGCCAGAGGAGGTACGAAT,4.09
7,TCTTGTAGATCAAAGGTGAAGAAAGCCGAAGCCT,0.74
8,CAAACTAGGTCACAGAGGTCAAAGTACGTGCGTA,7.94
9,CGTCCAAGGTCAGCAGGTCAGCGAAAGCGACGTG,4.26
10,TCTTGTAGATCAATAAAGGTTAAGAAAGTGCGCT,2.18
11,CCAGACAGGTGATAGGTAACTCAGTCTGGTACGC,-0.0769
12,CGAACTATGTCATCCAGGACAGTGAATACATTGA,1.05
13,TCGAGTACGTTAGTCGGGGCATTCAGCCAACATA,0.707
14,ACTTACAGGTCAACGAGGTTATAGCACGCGTATA,7.66
15,CCTACTGGGCCACAGGTCATTGATTCCAATGCTC,1.99
16,TCAGAAAGGTGAAGGTAACTCAGGTACGCAGTCG,1.35
17,TCATATAGGTAAATTCTAGGTGAAAGTCCGATCT,1.14
18,CCGACTGGGGCAAACGTTACCATACTCAGTACGA,-0.23
19,ATCAAAAGGTCGTGAGGTGAGTATACAGAAAGGC,3.92
20,ATCGAAAGGTCGAGGTGAGTAAAGAGAAAGGGAA,2.25

row,Sequence,PBM binding z-score
1,CCTCGGAGGACAGCAGGAGGTCAGAGCTGCCAGA,1.09
2,CCTAGTTGGTCAGTAGGTCACACACCGGATATGA,1.91
3,AGAATGAGGTTAAGATCAGGGATACAGAATACAT,1.47
4,CCTACTGGGCCAAAGGTCATTAATTCCAATGCTC,4.22
5,CGAACGAGGGCATAAGTTGATAGCAAATGCCGAT,0.652
6,TCTGCTAGGTCAGTTGGTCAGATAACGAGCTGCC,0.238
7,TTACCAAGCTGAAGGTCGTTGATCCCTCTGTAGA,0.724
8,ACAGACAGGCGAGTGAAGGTAACTCAGCTGGACG,-0.451
9,CCTTACGGGTTAAGGTTATAGCACGGGTGGTACG,0.894
10,CAGCCTAGGTCAGGCCCAGTATAGGAGGAACGTT,-0.208
11,TCGAGTAGGTTAACAATGGGGCATTCAGCTTTCT,0.406
12,GCAGACAGGTGATACGCAGGTAACTCAGGGTGGC,-0.655
13,TCGAGTAGGTTACCAATGGGGAATTCAGCTTTCT,0.0458
14,ATCTCTAGGTAAGACTCTGTTCAGTGAAGAACGC,0.234
15,CCTTACGGGTCACTGACAGGTTATAACATTTGGA,3.84
16,ACTTACGGGTCAACGAGGTTATAACACGCGTATA,7.9
17,CGAACTAGGTCTTCCAGGACAGTGAATACATTGA,-0.0143
18,GCATGTAGATCAAGGTTAAGAAAGACTAAGCTAA,0.22
19,CCTCGGAGGACAACGGGAGGTCAGAGCTGCCAGA,1.91
20,TTACCAAGGTGATGGTCGTTGATCCCTCTGTAGA,-0.193
